Laboratory results reported in the supplement of paper PMC11732987, “Enantioselective OTUD7B fragment discovery through chemoproteomics screening and high-throughput optimisation” (Communications Chemistry, 2025).

Columns and labels:
Experiment in all cases: log2 ratio of Biotin-Ahx-Ub-VS probe labelling (fragment/DMSO); higher = less target engagement (more negative = stronger competition), active = hit call of the paper (q ≤ 0.05, log2 ratio ≤ -1)
Details in all cases: compound concentration: 200 uM; treatment time: 3 h
USP42 = target: T1, USP42 (UniProt Q9H9J4)
T1 sequence (whole entry): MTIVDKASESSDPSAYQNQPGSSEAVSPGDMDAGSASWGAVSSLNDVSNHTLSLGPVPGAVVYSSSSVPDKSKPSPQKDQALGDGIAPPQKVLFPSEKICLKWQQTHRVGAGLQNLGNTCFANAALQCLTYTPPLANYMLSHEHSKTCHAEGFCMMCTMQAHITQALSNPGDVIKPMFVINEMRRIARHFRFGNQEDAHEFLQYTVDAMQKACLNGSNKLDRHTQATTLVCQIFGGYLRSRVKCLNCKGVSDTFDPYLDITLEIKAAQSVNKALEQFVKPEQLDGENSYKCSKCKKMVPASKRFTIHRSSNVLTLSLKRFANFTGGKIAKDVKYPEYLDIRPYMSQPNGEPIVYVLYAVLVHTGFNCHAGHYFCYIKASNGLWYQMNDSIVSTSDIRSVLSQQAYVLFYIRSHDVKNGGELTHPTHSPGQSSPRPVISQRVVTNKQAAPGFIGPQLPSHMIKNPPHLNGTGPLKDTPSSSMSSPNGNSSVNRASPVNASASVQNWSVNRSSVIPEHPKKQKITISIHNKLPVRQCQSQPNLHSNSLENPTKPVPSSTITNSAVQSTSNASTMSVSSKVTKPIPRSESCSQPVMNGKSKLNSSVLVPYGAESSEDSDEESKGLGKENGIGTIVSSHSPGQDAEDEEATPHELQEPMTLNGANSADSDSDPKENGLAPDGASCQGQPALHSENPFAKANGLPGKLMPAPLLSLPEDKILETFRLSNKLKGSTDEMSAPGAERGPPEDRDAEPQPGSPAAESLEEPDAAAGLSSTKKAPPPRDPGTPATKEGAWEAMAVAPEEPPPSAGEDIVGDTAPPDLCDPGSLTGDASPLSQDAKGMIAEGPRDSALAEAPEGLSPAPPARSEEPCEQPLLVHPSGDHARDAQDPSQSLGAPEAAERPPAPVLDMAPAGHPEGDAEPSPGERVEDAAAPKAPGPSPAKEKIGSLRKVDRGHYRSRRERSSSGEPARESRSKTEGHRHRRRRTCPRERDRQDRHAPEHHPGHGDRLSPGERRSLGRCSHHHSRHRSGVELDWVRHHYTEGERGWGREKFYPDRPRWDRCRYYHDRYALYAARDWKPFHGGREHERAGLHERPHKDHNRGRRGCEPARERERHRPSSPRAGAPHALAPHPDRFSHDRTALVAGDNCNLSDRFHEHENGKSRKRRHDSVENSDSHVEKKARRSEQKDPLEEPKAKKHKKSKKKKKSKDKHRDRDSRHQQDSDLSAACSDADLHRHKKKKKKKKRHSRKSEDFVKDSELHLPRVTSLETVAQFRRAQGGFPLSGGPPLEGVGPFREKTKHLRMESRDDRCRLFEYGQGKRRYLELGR
Procedure, shortened: (§1)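 HEK293T lysate in Tris/CHAPS/IGEPAL buffer with protease inhibitors (495 µg per sample) was given fragment at 200 µM or vehicle for 3 h, in triplicate. It then received Biotin-Ahx-Ub-VS at 0.5 µM final for 1 h. Labelled DUBs were NeutrAvidin-enriched, digested with LysC and trypsin, and run by diaPASEF LC-MS/MS. Values are average log2 fragment/vehicle ratios by unpaired t-test on global-median-normalised Spectronaut quantities of proteins with ≥2 unique peptides.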

USP46 = USP46 (UniProt P62068)
Sequence of USP46 (P62068 whole entry): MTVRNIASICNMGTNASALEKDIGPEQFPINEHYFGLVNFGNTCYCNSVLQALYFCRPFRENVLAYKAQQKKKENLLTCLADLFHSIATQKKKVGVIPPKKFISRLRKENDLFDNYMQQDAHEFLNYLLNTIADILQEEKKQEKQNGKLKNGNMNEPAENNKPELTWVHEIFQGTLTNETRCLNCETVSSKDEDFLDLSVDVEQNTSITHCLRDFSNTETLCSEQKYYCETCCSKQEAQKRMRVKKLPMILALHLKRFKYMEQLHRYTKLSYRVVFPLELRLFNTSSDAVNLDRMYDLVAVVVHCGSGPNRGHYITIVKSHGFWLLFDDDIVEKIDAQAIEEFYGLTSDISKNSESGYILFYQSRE
Procedure, shortened: as §1

USP47 = target: T2, USP47 (UniProt Q96K76)
T2 sequence (whole entry): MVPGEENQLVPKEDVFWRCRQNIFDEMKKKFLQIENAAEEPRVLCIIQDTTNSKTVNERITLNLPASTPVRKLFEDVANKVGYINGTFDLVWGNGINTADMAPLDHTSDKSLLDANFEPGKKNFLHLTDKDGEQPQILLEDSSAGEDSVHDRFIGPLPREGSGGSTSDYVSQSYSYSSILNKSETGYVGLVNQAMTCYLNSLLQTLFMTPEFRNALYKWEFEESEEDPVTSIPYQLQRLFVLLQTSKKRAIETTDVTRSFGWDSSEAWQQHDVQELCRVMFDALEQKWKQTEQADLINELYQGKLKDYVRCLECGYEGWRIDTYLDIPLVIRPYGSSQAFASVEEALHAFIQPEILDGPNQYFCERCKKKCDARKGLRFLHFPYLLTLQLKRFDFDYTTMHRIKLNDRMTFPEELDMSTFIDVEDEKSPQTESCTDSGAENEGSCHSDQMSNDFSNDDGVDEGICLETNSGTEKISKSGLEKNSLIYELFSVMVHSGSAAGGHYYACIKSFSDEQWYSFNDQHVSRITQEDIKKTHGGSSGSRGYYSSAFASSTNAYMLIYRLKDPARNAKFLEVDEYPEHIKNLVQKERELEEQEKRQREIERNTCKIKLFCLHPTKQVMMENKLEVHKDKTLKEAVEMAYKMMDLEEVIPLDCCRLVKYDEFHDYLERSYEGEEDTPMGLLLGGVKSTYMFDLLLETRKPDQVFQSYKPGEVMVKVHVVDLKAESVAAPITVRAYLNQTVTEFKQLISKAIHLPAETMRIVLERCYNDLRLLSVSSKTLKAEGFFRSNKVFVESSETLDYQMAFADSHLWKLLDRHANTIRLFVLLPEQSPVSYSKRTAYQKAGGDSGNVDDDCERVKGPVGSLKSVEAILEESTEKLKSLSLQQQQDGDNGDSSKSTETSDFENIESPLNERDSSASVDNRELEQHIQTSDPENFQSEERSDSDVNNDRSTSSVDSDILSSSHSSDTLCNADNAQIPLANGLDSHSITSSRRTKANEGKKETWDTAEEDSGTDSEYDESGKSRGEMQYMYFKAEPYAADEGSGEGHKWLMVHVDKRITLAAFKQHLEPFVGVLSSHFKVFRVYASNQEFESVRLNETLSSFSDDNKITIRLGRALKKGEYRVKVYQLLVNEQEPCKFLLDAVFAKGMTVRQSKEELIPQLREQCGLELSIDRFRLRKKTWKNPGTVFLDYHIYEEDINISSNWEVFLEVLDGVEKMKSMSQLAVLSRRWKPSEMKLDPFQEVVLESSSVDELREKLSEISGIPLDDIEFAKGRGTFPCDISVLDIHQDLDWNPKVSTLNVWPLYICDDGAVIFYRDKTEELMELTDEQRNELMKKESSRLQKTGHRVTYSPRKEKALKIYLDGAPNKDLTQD
Procedure, shortened: as §1

USP48 = target: T3, USP48 (UniProt Q86UV5)
T3 sequence (whole entry): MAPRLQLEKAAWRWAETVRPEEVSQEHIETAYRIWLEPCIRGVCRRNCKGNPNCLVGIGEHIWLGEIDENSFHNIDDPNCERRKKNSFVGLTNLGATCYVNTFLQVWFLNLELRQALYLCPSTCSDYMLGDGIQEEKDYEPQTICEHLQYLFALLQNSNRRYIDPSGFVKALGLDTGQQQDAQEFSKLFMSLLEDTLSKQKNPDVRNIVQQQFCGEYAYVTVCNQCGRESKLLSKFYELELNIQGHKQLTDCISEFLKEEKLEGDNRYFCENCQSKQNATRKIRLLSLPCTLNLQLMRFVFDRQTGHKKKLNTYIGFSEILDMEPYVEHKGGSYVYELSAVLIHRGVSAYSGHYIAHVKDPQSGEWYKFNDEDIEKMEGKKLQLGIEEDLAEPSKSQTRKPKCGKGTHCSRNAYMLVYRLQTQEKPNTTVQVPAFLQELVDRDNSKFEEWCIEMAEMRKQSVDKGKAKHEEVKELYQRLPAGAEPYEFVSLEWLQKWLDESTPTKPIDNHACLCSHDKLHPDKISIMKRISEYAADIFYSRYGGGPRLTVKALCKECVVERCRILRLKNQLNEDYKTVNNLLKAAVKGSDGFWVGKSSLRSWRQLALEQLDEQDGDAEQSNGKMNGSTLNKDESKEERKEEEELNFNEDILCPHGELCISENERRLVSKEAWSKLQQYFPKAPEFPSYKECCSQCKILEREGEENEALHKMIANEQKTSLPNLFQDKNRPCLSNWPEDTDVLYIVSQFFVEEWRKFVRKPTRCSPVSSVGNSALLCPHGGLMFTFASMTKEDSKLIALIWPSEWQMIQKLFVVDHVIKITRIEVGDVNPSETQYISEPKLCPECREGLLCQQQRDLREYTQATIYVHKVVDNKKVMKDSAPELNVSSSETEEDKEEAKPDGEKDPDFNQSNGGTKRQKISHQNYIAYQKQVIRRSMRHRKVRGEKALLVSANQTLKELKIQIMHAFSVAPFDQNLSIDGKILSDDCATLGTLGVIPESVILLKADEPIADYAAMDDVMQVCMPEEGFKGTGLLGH
Procedure, shortened: as §1

USP5 = target: T4, USP5 (UniProt P45974)
T4 sequence (whole entry): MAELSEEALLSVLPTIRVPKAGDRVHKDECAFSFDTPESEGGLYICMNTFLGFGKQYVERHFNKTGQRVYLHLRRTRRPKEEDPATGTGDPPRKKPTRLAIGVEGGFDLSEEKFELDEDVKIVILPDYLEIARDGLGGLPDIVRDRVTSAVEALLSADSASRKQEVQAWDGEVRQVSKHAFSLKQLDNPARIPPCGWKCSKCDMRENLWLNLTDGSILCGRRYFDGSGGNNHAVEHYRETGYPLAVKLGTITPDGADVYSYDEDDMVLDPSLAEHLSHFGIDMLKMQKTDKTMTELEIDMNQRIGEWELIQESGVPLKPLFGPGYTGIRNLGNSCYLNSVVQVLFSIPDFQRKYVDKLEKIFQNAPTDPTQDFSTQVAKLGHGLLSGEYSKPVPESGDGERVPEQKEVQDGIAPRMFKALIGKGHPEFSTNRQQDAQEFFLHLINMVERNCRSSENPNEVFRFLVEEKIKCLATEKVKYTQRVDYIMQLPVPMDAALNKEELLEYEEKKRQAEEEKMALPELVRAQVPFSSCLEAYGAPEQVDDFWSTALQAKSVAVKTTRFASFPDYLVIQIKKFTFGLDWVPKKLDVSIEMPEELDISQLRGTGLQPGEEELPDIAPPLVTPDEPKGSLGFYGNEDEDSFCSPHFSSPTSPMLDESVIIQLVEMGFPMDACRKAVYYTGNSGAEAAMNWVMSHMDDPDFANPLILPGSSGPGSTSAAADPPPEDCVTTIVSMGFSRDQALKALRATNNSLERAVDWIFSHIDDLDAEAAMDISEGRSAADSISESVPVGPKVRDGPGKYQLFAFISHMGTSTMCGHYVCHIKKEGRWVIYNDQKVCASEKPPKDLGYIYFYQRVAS
Procedure, shortened: as §1

USP54 = USP54 (UniProt Q70EL1)
Sequence of USP54 (Q70EL1 whole entry): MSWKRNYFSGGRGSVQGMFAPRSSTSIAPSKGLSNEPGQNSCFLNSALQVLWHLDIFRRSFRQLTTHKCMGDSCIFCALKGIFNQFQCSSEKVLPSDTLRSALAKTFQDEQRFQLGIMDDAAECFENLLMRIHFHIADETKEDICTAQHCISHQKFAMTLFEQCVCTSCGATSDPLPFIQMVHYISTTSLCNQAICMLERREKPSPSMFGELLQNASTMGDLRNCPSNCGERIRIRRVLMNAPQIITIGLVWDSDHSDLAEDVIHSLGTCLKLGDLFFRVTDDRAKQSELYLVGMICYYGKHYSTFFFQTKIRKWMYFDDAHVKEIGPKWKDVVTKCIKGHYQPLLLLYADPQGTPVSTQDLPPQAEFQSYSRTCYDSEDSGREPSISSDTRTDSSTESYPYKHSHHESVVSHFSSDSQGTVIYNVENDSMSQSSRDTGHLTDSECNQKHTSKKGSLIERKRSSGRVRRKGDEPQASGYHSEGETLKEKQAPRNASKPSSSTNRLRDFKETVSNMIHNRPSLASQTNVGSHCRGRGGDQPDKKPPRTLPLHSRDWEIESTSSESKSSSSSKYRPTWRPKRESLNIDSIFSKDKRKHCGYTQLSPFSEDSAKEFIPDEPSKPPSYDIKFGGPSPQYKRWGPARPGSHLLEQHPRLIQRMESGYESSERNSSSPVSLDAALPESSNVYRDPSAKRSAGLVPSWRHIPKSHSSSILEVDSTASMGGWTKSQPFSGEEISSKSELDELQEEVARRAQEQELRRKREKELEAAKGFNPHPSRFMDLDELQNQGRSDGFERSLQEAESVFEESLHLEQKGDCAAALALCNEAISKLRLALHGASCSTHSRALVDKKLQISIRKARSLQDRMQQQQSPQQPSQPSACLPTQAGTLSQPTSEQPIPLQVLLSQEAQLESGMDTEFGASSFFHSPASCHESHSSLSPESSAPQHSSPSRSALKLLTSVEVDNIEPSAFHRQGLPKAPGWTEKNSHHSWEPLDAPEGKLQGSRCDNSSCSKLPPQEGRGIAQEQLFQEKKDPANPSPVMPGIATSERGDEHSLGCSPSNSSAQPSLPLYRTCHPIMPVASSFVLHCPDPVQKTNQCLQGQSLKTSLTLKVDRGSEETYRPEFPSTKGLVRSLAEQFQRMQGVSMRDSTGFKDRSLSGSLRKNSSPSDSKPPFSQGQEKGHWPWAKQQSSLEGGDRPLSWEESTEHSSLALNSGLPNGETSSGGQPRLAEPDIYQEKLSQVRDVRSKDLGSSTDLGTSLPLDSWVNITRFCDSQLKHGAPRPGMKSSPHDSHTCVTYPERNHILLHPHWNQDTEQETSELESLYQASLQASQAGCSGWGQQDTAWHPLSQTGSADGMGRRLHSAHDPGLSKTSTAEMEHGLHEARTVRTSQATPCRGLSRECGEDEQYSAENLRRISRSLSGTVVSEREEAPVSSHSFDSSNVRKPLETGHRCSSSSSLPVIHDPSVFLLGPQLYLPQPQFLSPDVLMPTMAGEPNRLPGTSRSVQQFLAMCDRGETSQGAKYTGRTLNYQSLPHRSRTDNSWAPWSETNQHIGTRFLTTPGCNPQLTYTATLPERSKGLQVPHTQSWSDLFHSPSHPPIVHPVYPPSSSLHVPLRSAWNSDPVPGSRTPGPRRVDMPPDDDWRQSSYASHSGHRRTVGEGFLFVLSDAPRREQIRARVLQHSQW
Procedure, shortened: as §1

USP7 = USP7 (UniProt Q93009)
Sequence of USP7 (Q93009 whole entry, looked up): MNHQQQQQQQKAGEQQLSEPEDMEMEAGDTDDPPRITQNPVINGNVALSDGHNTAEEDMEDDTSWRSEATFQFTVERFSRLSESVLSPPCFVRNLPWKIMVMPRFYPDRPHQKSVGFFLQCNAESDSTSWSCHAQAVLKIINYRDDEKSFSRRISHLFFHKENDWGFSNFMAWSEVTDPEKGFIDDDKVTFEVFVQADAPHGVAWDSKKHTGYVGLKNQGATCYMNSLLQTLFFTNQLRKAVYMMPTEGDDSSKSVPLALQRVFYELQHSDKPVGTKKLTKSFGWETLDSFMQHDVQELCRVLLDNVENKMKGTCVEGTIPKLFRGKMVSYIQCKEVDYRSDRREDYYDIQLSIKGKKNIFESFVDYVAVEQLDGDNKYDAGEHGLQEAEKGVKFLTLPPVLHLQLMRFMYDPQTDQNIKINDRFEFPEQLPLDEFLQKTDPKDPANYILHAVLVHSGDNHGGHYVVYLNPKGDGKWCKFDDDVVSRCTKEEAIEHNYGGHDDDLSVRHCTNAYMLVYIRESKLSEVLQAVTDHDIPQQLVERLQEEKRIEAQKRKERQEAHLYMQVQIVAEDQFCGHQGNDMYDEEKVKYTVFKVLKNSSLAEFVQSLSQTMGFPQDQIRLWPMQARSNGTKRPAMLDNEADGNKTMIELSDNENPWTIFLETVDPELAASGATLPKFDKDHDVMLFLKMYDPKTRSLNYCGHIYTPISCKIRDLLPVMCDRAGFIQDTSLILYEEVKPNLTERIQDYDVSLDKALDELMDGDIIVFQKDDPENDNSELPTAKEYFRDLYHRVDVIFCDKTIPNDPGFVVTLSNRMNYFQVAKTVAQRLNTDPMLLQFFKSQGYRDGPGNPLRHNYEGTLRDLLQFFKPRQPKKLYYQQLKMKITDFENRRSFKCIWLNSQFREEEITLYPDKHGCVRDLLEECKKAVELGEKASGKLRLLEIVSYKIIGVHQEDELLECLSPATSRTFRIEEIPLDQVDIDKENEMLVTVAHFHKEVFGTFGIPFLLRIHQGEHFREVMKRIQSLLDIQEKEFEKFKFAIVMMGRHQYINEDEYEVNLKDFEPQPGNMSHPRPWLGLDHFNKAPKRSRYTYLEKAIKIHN
Procedure, shortened: as §1

USP8 = target: T5, USP8 (UniProt P40818)
T5 sequence (whole entry): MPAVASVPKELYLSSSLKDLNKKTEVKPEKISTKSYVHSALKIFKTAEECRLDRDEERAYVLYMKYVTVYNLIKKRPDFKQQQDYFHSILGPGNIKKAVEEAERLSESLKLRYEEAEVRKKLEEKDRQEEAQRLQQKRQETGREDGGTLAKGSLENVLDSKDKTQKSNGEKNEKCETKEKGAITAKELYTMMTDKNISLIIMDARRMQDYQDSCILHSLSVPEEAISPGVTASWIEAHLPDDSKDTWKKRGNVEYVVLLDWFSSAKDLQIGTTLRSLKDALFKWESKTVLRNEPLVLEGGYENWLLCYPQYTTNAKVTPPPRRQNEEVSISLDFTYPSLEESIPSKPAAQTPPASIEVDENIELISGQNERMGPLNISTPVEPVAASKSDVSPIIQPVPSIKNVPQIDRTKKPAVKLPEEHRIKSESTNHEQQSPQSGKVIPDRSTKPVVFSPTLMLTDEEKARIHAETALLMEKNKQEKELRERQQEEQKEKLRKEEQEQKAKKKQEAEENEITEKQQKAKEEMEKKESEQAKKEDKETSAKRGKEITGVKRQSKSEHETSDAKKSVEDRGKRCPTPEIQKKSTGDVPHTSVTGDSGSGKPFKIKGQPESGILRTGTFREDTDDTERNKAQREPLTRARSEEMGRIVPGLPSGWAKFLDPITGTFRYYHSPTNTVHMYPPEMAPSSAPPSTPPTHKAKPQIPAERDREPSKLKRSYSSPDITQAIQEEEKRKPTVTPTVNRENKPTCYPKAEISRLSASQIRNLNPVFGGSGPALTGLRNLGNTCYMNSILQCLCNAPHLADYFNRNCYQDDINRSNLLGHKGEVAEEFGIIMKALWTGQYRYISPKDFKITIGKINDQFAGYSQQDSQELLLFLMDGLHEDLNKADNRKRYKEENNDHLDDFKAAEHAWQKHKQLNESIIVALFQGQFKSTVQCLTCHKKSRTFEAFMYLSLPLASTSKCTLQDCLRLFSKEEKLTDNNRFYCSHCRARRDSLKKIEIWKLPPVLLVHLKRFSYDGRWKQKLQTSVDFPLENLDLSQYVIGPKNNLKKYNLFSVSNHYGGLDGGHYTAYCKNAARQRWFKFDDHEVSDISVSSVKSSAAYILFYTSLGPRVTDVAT
Procedure, shortened: as §1

Measured: log2 ratio of Biotin-Ahx-Ub-VS probe labelling

CC(NC(=O)CCl)c1cnn(C2CC2)c1 (stereo not drawn)
inactive: USP42 0.309 | USP46 -0.113 | USP47 -0.514 | USP48 0.0173 | USP5 -0.392 | USP54 0.76 | USP7 -0.323 | USP8 -0.373
